Results on 16 compounds are retold here after PubChem BioAssay (NCATS).

Where “and” joins values, the source holds several entries; their conditions need not be identical. Equal entries are not always repeated. A number with no mark means an inactive call. Inconclusive results are not listed. Calls of active or inactive are those of the source. Unless noted, calls follow the shape of the dose curve; as a rule, active = well fitted curve in the direction sought with a large enough effect; inconclusive = small, poorly fitted or top-dose-only effect, or another doubt; inactive = no such curve, though single readings can be large; an effect the other way counts as inactive or inconclusive.

Assay [1] relates to Es-2. Briefly: Primary qHTS to identify gynecologic anti-cancer compounds using libraries of approved drugs and bioactive compounds (AID 1345084). Also: nearly all actives have a fitted effect of over 55% in size. Also: potency is read from the fitted curve at half-maximal effect. The conditions noted are these: Gynecologic cancer cell panel viability, ATPlite luminescence, 48 h; series mostly up to 57.5 µM. The procedure, abridged:
(§1)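 Cytotoxicity screen measuring ATP content by luciferase luminescence. Each compound is applied at five concentrations for 48 h at 37 C with 5% CO2.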

Assay [2] has as its system Hek293T. The assay is described as above. The conditions noted are these: Gynecologic cancer cell panel viability, ATPlite luminescence, 48 h, control line for the selectivity index; series mostly up to 57.5 µM. Put shortly: as §1
(In general: Cellular ATP, detected with luciferase, serves as a proxy for viable cell number.)

Assay [3] concerns JEG-3. The assay is described as above. Particulars: Gynecologic cancer cell panel viability, ATPlite luminescence, 48 h; series mostly up to 57.5 µM. The procedure, abridged:
as §1

In assay [4] the test system is OV90. Described as above. The conditions noted are these: Gynecologic cancer cell panel viability, ATPlite luminescence, 48 h; series mostly up to 57.5 µM. The procedure, abridged: as §1
Assay [5] has as its system PA-1. Described as above. The conditions noted are these: Gynecologic cancer cell panel viability, ATPlite luminescence, 48 h; series mostly up to 57.5 µM. Put shortly:
as §1

The test system of assay [6] is SKOV3. Described as above. The conditions noted are these: Gynecologic cancer cell panel viability, ATPlite luminescence, 48 h; series mostly up to 57.5 µM. The procedure, abridged:
as §1

Assay [7] deals with Tov-21-G. The description is as above. The conditions noted are these: Gynecologic cancer cell panel viability, ATPlite luminescence, 48 h; series mostly up to 57.5 µM. Put shortly: as §1
The subject of assay [8] is Tov112D. The assay is described as above. Particulars: Gynecologic cancer cell panel viability, ATPlite luminescence, 48 h; series mostly up to 57.5 µM. Put shortly:
as §1

Assay [9] can be described thus: Drug repurposing screens with cells derived from glioblastoma tumor samples (AID 1345199). Also: nearly all actives have a fitted effect of over 40% in size. Also: potency is read from the fitted curve at half-maximal effect. As to activity, negative = cell killing: % is scaled to controls: 0 for no effect and ±100 for the full control effect. The conditions noted are these: GBM patient neurospheres viability, ATP luminescence, 48 h. The procedure, abridged:
(§2)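 Primary testing used CD133+ neurospheres from four GBM patients, seven concentrations, 48 h exposure and ATP-based viability; confirmation added three slower-growing patient lines.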

Assay [10] deals with HeLa. Put plainly: Primary qHTS to identify gynecologic anti-cancer compounds using libraries of approved drugs and bioactive compounds (AID 1345084). Also: nearly all actives have a fitted effect of over 55% in size. Also: potency is read from the fitted curve at half-maximal effect. Particulars: Gynecologic cancer cell panel viability, ATPlite luminescence, 48 h; series mostly up to 57.5 µM. Put shortly:
as §1
A general note: In qHTS, concentration-response curves come from the screen itself.

The test system of assay [11] is astro. Put plainly: Drug repurposing screens with cells derived from glioblastoma tumor samples (AID 1345199). Also: nearly all actives have a fitted effect of over 40% in size. Also: potency is read from the fitted curve at half-maximal effect. As to activity, negative = cell killing: % is scaled to controls: 0 for no effect and ±100 for the full control effect. Particulars: viability, ATP luminescence, 48 h; series mostly up to 45.9 µM. Put shortly: as §2
The target of assay [12] is Nuclear receptor subfamily 1 group I member 2 (Rattus norvegicus) (UniProt Q9R1A7). Briefly: qHTS assay for small molecule activators of the rat pregnane X receptor (rPXR) signaling pathway (AID 651751; call rule not given here; also: 0% is about no effect). The conditions noted are these: rPXR reporter cells, luciferase (One-Glo), 24 h.
Nuclear receptor subfamily 1 group I member 2 (Rattus norvegicus), sequence (Q9R1A7 whole entry, looked up): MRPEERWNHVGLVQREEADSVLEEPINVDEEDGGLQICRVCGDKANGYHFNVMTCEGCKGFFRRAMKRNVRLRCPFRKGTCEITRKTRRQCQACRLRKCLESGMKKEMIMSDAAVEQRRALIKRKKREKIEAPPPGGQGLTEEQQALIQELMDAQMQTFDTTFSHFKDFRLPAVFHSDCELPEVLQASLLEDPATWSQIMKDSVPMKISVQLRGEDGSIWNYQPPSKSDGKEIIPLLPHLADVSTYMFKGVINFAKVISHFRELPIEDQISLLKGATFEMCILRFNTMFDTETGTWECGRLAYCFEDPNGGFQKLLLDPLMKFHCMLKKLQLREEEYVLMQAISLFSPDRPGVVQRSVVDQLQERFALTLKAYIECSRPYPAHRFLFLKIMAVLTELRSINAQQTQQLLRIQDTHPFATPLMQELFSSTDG
Assay [13] can be described thus: qHTS assay for small molecule activators of the human pregnane X receptor (PXR) signaling pathway (AID 720659; call rule not given here; also: 0% is about no effect).
The nature of assay [14]: qHTS assay to identify inhibitors of the type 1 interferon - major histocompatibility complex class I in skeletal muscle: Counter screen cell viability and HiBit confirmation (AID 1347412). Also: potency is read from the fitted curve at half-maximal effect; nearly all actives have a fitted effect of over 60% in size. The conditions noted are these: iHSKM muscle cells + IFN-b, HiBiT or CellTiter-Glo, 24 h. The procedure, abridged: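 Duplicate plates, pinned identically: one read for HiBiT-tagged endogenous HLA-B luminescence, the other for ATP-content viability via CellTiter Glo. Cells were genome-engineered human myoblasts given 4 ng/ml IFN-b; compounds 12-pt, 1:3 from 46 uM final; 24 hr exposure.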

[15] abbreviates: at 45.9 µM (top of the series), tumour line B.
Where [16] appears, read: at 46.1 µM (top of the series), tumour line C.
The mark [17] stands for this setting: at 45.9 µM (top of the series), tumour line D.

With `C[C@]12CC[C@@H]3c4ccc(OC(=O)c5ccccc5)cc4CC[C@H]3[C@@H]1CC[C@@H]2O`, the Potency result in [1], in assay [2], in assay [3], in assay [4], in [5] and in [7] was “inactive” in each case. The result in assay [6] and in assay [8] was inactive. Moreover, the activity, negative = cell killing is -25.4% in assay [9] (setting [15]) and -17.8% in assay [9] (setting [16]). Moreover, the Potency in assay [9] (tumour line A) was 11.2 µM (active).
In the case of `C=C1[C@H](CO)[C@@H](O)C[C@@H]1n1cnc2c(=O)[nH]c(N)nc21`, the Potency entry in [1], in assay [10], in assay [2], in [3], in assay [4] and in assay [5] was “inactive” in each case. Further, the Potency result in assay [7] and in [11] was “inactive” in each case. The call in assay [6] and in [8] was inactive. In addition, the activity, negative = cell killing was -13.2% in [9] (setting [15]) and -24% in assay [9] (setting [16]).
As for `Nc1ccc(N=Nc2ccccc2)c(N)n1`, the Potency result in assay [1], in assay [2], in assay [3] and in assay [7] was “inactive” throughout. Besides, the result in [6] and in [8] was inactive.
`CC(=O)Oc1cccc2c1C(=O)c1c(OC(C)=O)cc(C(=O)O)cc1C2=O`: the Potency entry in assay [1], in assay [10], in [3] and in [11] was “inactive” in each case. The call in assay [8] was inactive. Also, the values for the activity, negative = cell killing in [9] (setting [15]) and in [9] (setting [17]) were -17.6% and -16.7%, respectively.
As to `CSc1nc2cc(Oc3cccc(Cl)c3Cl)c(Cl)cc2[nH]1`, the activity, negative = cell killing in assay [9] (setting [15]) is -12.6%.
For the compound `C/C(=C\C(=O)OCCCCCCCCC(=O)O)C[C@@H]1OC[C@H](C[C@@H]2O[C@H]2[C@@H](C)[C@H](C)O)[C@@H](O)[C@H]1O`, the Potency result in [1], in assay [10], in assay [2], in assay [3], in assay [4] and in assay [5] was “inactive” throughout. Further, the Potency result in [7] and in [11] was “inactive” throughout. The compound was called inactive in assay [8]. Also, the activity, negative = cell killing is -19.6% in assay [9] (setting [15]), -9.28% in assay [9] (setting [17]) and -21.4% in [9] (setting [16]).
With `N[C@@H](Cc1cc(I)c(Oc2ccc(O)c(I)c2)c(I)c1)C(=O)O`, the Potency result in assay [1], in assay [10], in assay [2], in assay [3], in assay [4] and in assay [5] was “inactive” throughout. The Potency result in assay [7] and in assay [11] was “inactive” throughout. The outcome in [6], in assay [8] and in [13] was inactive. The results for the activity, negative = cell killing in assay [9] (setting [15]) and in [9] (setting [16]) were 0.914% and -18.1%, respectively. Also, the Potency in [9] (tumour line A) was 11.2 µM (active). Moreover, the max response in assay [12] was -4.55%.
For the compound `Nc1nc(NC2CC2)c2ncn([C@@H]3C=C[C@@H](CO)C3)c2n1`, in assay [9] (setting [16]), the activity, negative = cell killing was -22.1%. In addition, in assay [9] (tumour line A), the Potency was 35.5 µM (active).
`CC(C)(C)c1ccc2c(S(=O)(=O)O)c(C(C)(C)C)ccc2c1`: the activity, negative = cell killing in [9] (setting [15]) was 0.454%; in assay [9] (setting [17]), 6.66%; in assay [9] (at 46 µM (top of the series), tumour line A) it was -27.1%; in assay [9] (setting [16]), -16.6%; in assay [9] (at 91.6 µM (top of the series), tumour line B) it was -24.2%; in assay [9] (at 91.6 µM (top of the series), tumour line D), -20.7%. Also, the activity, negative = cell killing in [9] (at 99.2 µM (top of the series), tumour line C) was -7.16%. Further, the Potency result in [11] is “inactive”.
In the case of `C[C@H]1O[C@@H](O[C@H]2[C@@H](O)C[C@H](O[C@H]3[C@@H](O)C[C@H](O[C@H]4CC[C@@]5(C)[C@H](CC[C@@H]6[C@@H]5C[C@@H](O)[C@]5(C)[C@@H](C7=CC(=O)OC7)CC[C@]65O)C4)O[C@@H]3C)O[C@@H]2C)C[C@H](O)[C@@H]1O`, the Potency was 0.316 µM (active) in assay [1]; 0.282 µM (active) in assay [10]; 0.316 µM (active) in assay [2]; 0.631 µM (active) in [4]; 0.282 µM (active) in [5]; 0.1 µM (active) in assay [7]. Besides, the results for the Potency in [11] and in [14] were 0.316 µM (active) and 0.0394 µM (active), respectively. Also, the max response in assay [12] was -0.0646% and -4.92%. The call in assay [13] was inactive.
Turning to `C#C[C@]1(O)CC[C@@H]2[C@H]3CCC4=CC(=O)CC[C@H]4[C@H]3C(=C)C[C@@]21CC`, the activity, negative = cell killing in assay [9] (setting [15]) is 2.86%; in assay [9] (setting [17]) it was -28.7%. The Potency in [9] (tumour line A) was 22.4 µM (active).
Turning to `Oc1ccc(/C=C/c2cc(O)cc(O)c2)cc1`, the Potency in assay [1] was 25.1 µM (active); in assay [7], 22.4 µM (active); in assay [11], 4.47 µM (active). Moreover, the max response in assay [12] is -2.85% and -10.8%.
For the compound `CC(C)(C)c1ccc(CN2CCN(C(c3ccccc3)c3ccc(Cl)cc3)CC2)cc1` (centres undefined), the Potency result in assay [1], in assay [10], in assay [2], in assay [3], in assay [4] and in [5] was “inactive” throughout. Moreover, the Potency result in assay [7] was “inactive”. The compound was classed as inactive in assay [6] and in assay [8]. The Potency in assay [11] was 35.5 µM (active).
Take `CC(=O)Nc1ccc(NC(=S)NC(=O)c2ccc(C(C)(C)C)cc2)cc1`: the Potency entry in assay [10], in [3] and in assay [4] was “inactive” each time. For the same compound, the Potency in [5] is 10 µM (active); in [11], 3.98 µM (active).
For the compound `CCN(CC)CCOCCOC(=O)C(CC)(CC)c1ccccc1`, the Potency entry in assay [1], in assay [10], in assay [2], in [3], in assay [5] and in assay [7] was “inactive” throughout. The call in assay [6] and in assay [8] was inactive. The activity, negative = cell killing in assay [9] (setting [16]) is -23.4%. Moreover, the results for the Potency in assay [9] (tumour line A), in assay [9] (tumour line B) and in [9] (tumour line D) were 1.41 µM (active), 14.1 µM (active) and 8.91 µM (active), respectively.
In the case of `CCCCCCCCCCCC(=O)N(CCO)CCO`, the activity, negative = cell killing in assay [9] (setting [15]) was -26.4%.
